Measurements from PMC13494018.
Values without a mark were called inactive. The rule behind the calls is not given here.

B1: design_376_bf9d4634-8475-4fdb-a175-1db49a23bdcd_232_dldesign_0_cycle1_af2pred (protein)
chain: EKEKLEKIVEEIKKYVEEAKELAKGDISSQSKAVSLLHKAFSLAGKAIGKEAKELEDKMLNAETMEEAVKIGEELYEKFSKIAKA
B2: design_623_6e2e8b1f-5d9a-4413-9869-27a184816b12_2159_dldesign_0_cycle1_af2pred (protein)
chain: AAAAAAKVAEAAAKAMLRTAKAILKESKASGGAKAPDALAAAEVALALADDLERQGGDPKTAEKLKKEAKAVAAEAKKVAA
B3: design_376_bf9d4634-8475-4fdb-a175-1db49a23bdcd_746_dldesign_0_cycle1_af2pred (protein)
chain: MEKAEEMGERLIEAVKESPEKAREVAEEMVRRAKEGDVEEAAAIAQAVAEAYAVAVKENKEAAEIVREALREVQEIGRKKR
B4: design_623_6e2e8b1f-5d9a-4413-9869-27a184816b12_2025_dldesign_0_cycle1_af2pred (protein)
chain: GEERLLAAINEGARAILEVTAPESDAQRNAVVHAFILGMVRGPEQGLADLAAAAAALSPEVAKAAVEEATKIIERYLA
B5: design_376_bf9d4634-8475-4fdb-a175-1db49a23bdcd_425_dldesign_0_cycle1_af2pred (protein)
chain: DEEDEKNLEKVKRIYERAKELAKEGLEAIKKGTSKTKALYGAAKLERAAEAAKAASGGKHKEEMKKIAEESKKLAKELEEASKTY
B6: design_623_6e2e8b1f-5d9a-4413-9869-27a184816b12_1942_dldesign_0_cycle1_af2pred (protein)
chain: AAAAATVAANAALAMAKKALEIAERAKKAGEEAPELAQSALQALDVAEALIAYATAISAAADAATKAKLAEAKKVVKEAREIAEKVIK
B7: design_376_bf9d4634-8475-4fdb-a175-1db49a23bdcd_302_dldesign_0_cycle1_af2pred (protein)
chain: GEAEKEKLKKEIYKLYREERKKVAEAIKKGKEEGKEALEKAEKALEEKAKEAAKYPEAAQLALQYKEALKEYYEMASK
B8: design_623_6e2e8b1f-5d9a-4413-9869-27a184816b12_1410_dldesign_0_cycle1_af2pred (protein)
chain: SEELRERARELREEAERAEREAREAAERGDAERVREQLRRLSRLAAEAARLANQATAAGDEETAAEANEALARAVEAMERAQEWAE
B9: design_376_bf9d4634-8475-4fdb-a175-1db49a23bdcd_370_dldesign_0_cycle1_af2pred (protein)
chain: SLGKKLSEALRKAVRAARKAVEYMKAGDEENAEKYYKEAKEYAKELPEDVRNFVLNTMEKKIEEAKKEYA
B10: design_623_6e2e8b1f-5d9a-4413-9869-27a184816b12_1758_dldesign_0_cycle1_af2pred (protein)
chain: AEKVKELAKKAEELAKKAEKAAKESLAKAEKYAAKADELAREVNREAQKVATSGEAGEALLKALEAQAKARKALAEAKAKAEA
B11: design_623_6e2e8b1f-5d9a-4413-9869-27a184816b12_1572_dldesign_0_cycle1_af2pred (protein)
chain: KAEEVVKIVREAAREAKKDPEKAKEYANRALGALLDLAKAGSQEAALVASQGAAKIAKKITSGASAEEIAKALEEAAKKVEEAAKKE
B12: design_623_6e2e8b1f-5d9a-4413-9869-27a184816b12_1921_dldesign_0_cycle1_af2pred (protein)
chain: SSVAAFLAAAAQAVKAAAEQGNLAAAAAFLRAAALASDPEAGKKLEALAKAAEAATAEEGKAIAKEGAKLLKELAEEVEAK
B13: design_623_6e2e8b1f-5d9a-4413-9869-27a184816b12_1750_dldesign_0_cycle1_af2pred (protein)
chain: DLLEQARIAANSTVALKKTTKEILAKSTPESAEKVAEVAVELAKQAKELGKKAGTKEAKELAKKAEKAAKEAVEAVKKAKA
B14: design_623_6e2e8b1f-5d9a-4413-9869-27a184816b12_1798_dldesign_0_cycle1_af2pred (protein)
chain: AAAEEKTKAYEIALETAKLLTAAAALADELAATNPEAAALAAQARQLNVDLNKTAIAGELTLELAEEYLKKAKEIAARVKALAKAA
B15: design_623_6e2e8b1f-5d9a-4413-9869-27a184816b12_1434_dldesign_0_cycle1_af2pred (protein)
chain: DAAAKELRERATALAGRTLLALARDPAEGERTLEEAVKELEALGKESGLEELAKEEAARLRAQYEAFRAVAEA
B16: design_376_bf9d4634-8475-4fdb-a175-1db49a23bdcd_604_dldesign_0_cycle1_af2pred (protein)
chain: SVAAITAHAEALARKAVADPANAAAYLSEARDYVLTNGDAEALRAAADVLRALGAKAPGGAAFAAAARILERAAEDIEKA
B17: design_376_bf9d4634-8475-4fdb-a175-1db49a23bdcd_737_dldesign_0_cycle1_af2pred (protein)
chain: MAREKQIKLYGESLLEIAIESAVAAIKKYEDAYKIIKELSEKRAKKAEEAGDKEMGEKIKKIGKEIAELAEKDKEKALEYAKKL
B18: design_376_bf9d4634-8475-4fdb-a175-1db49a23bdcd_487_dldesign_0_cycle1_af2pred (protein)
chain: DIKEELKKLAEEVKKLAKEVAELSKKDKEEAKVKAEEAEKLAEKALELAVKAIKEDEEAREVAHEAITEAFYALSVADAAK
B19: design_623_6e2e8b1f-5d9a-4413-9869-27a184816b12_1571_dldesign_0_cycle1_af2pred (protein)
chain: GEEAKKLAEEGDKLAEQGKAATPQEGLALLLEAAKKYSEAARLYREAGNEEEAAKAEAKLQEVNAQLNAAAKAAIAA
B20: design_376_bf9d4634-8475-4fdb-a175-1db49a23bdcd_69_dldesign_0_cycle1_af2pred (protein)
chain: ANKEEVDAAADAISEAFRLAREYVLKEGLDPKEVANKLIQGLDDIEYGLALGEELEKDPASAEAGKALKKAAELLAKI
B21: design_376_bf9d4634-8475-4fdb-a175-1db49a23bdcd_661_dldesign_0_cycle1_af2pred (protein)
chain: SENIKKLSDARNEAIKYLREAVKLAGEEIKEEAAKAIELIGDLEKIPEALEEIEKAIKLAEKVENAEEVKKLLKKAKESAEEALKLS
B22: design_376_bf9d4634-8475-4fdb-a175-1db49a23bdcd_541_dldesign_0_cycle1_af2pred (protein)
chain: EEEAKKLVEKAKEKLKKAKETAKNGTAEEAAKTAKEVFKEAREYGKKLKKKGYDEEYVKKIAEYAHEAAEIYAEESNKV
B23: design_623_6e2e8b1f-5d9a-4413-9869-27a184816b12_2491_dldesign_0_cycle1_af2pred (protein)
chain: TAKALAAAVEKAKELAAIVAEVQGDGAFGAAMVNTLANYAAAAGVPQALVDRARAAAKEALASADGAKVALAELKALAAEFKAA
B24: design_623_6e2e8b1f-5d9a-4413-9869-27a184816b12_2213_dldesign_0_cycle1_af2pred (protein)
chain: AVEELLAKAKEYAAKLKELADDLEAAKALATEKREDIGQVIMAAAIVAATESPEVAARAREVQRHAWSLQR
B25: design_376_bf9d4634-8475-4fdb-a175-1db49a23bdcd_502_dldesign_0_cycle1_af2pred (protein)
chain: GKKEKALKELEKLKKEAEELEEEGKKAGPKAYQEAGSMLIKIESALSAAKKGDEEEAEKAAKKAKEAYEKGKEKVTKLIKEEKAKKE
B26: design_376_bf9d4634-8475-4fdb-a175-1db49a23bdcd_131_dldesign_0_cycle1_af2pred (protein)
chain: DLEEELKKLIEKALKGNLEEALKALDEAVKLVEEKLSKTTADTAKEIAKAGKENAKKAETEEEARKNIAKALKTIKRIALLDAE
B27: design_376_bf9d4634-8475-4fdb-a175-1db49a23bdcd_110_dldesign_0_cycle1_af2pred (protein)
chain: VEELVEKVKKETAKKVWESTDLSAEEKEKVADELEALAKELAKISPEAAKAAKKAAAVVKRFAEDEKKAE
B28: design_623_6e2e8b1f-5d9a-4413-9869-27a184816b12_1541_dldesign_0_cycle1_af2pred (protein)
chain: DFFEKALKAAKAALKKAEEALEKGKEDLAAAKAAVHQAQAAYVLASGLAVAAEAAGADPKVAKEAKELAEKAKELMEQGKKLAAKLA
B29: design_623_6e2e8b1f-5d9a-4413-9869-27a184816b12_1704_dldesign_0_cycle1_af2pred (protein)
chain: MEEALTEAFRAVAEMNRLAEEARKANPEAAEKAEEARREMSRLAIEAARSDAETAAELAKKIKEILEKTKKVVEELA
B30: design_623_6e2e8b1f-5d9a-4413-9869-27a184816b12_2207_dldesign_0_cycle1_af2pred (protein)
chain: NPKVEELREEVRRLIAELARAGVAGTPEIAATVGAAIEQALKLLGESRETGEESLKEAIKIVKEALKAAA
B31: design_623_6e2e8b1f-5d9a-4413-9869-27a184816b12_1445_dldesign_0_cycle1_af2pred (protein)
chain: EEAVLERIRALGEEGAALFQAAIKAAVAGDVAAAEALLKAGREKFEEAIALGEATSPRARELAEEVRRRMEAGEKIAQLAIEGAKA
B32: design_376_bf9d4634-8475-4fdb-a175-1db49a23bdcd_214_dldesign_0_cycle1_af2pred (protein)
chain: MELLKEAEKYAKEAKEYAEKALKEPEKAEEYVKKAAEYVAKLYELAAEAYRLDKELGKKAKKLAKEARKEVKEKYKEAKK
B33: design_623_6e2e8b1f-5d9a-4413-9869-27a184816b12_2057_dldesign_0_cycle1_af2pred (protein)
chain: MEVIEKLKEYGQQAIDILTGLAKAQPAVKDVAEPAAQEVREATKKAVERGEKEGEEAAKKEYEKVHALANAALARVSKLAAA
B34: design_623_6e2e8b1f-5d9a-4413-9869-27a184816b12_1669_dldesign_0_cycle1_af2pred (protein)
chain: SSALQTVKGYLALGKVAATAIRSGKVELGKELAEAAIKGALEAGKEHPEVAEEAEKAAEEIRKITEEALEEVEEA
B35: design_376_bf9d4634-8475-4fdb-a175-1db49a23bdcd_377_dldesign_0_cycle1_af2pred (protein)
chain: GEEVEKLYKELIKAGKEADKALELAVKIGKVDSETLQILGEASIYADNPELAKGLAERDPEKAKERIKETKKAVEEVKKLYKEYK
B36: design_376_bf9d4634-8475-4fdb-a175-1db49a23bdcd_538_dldesign_0_cycle1_af2pred (protein)
chain: EAAELAALKAAGKAMAAVVKAADPALGAKVAATVEAGAKGTPAEFKKALQDAIGAVLLENPEAGRAAAKAAKDTYKAAKAA
B37: design_623_6e2e8b1f-5d9a-4413-9869-27a184816b12_1575_dldesign_0_cycle1_af2pred (protein)
chain: NAGQAVADALRAATEAERAAAAVDPALAAQARALLAKAMQAAVAGDDAEAIAYAAEVRALRDEVLARAAA
B38: design_623_6e2e8b1f-5d9a-4413-9869-27a184816b12_1663_dldesign_0_cycle1_af2pred (protein)
chain: GLEEFEKIVREAAEKVIENAGDPEKQREIVLEAAKKAEEAGYSATVGAGAINARVRAEGTPEAAAIAAEVYQELRDKERA

CD276, Q5ZPR3, sequence (Q5ZPR3 whole entry): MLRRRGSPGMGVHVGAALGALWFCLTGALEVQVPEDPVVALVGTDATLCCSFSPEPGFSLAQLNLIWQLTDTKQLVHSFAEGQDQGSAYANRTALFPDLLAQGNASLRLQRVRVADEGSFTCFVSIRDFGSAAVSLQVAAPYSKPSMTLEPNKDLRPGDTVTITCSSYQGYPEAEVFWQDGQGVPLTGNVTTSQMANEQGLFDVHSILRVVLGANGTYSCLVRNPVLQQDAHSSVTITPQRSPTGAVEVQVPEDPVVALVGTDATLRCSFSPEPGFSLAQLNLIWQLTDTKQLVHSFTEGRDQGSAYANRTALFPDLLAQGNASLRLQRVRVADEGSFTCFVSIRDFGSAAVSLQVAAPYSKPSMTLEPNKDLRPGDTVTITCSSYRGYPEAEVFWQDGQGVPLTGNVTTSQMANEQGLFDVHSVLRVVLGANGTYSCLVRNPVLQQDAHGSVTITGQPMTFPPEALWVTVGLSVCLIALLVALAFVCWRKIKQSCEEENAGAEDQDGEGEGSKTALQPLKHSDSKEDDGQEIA
VTCN1, Q7Z7D3, sequence (Q7Z7D3 whole entry): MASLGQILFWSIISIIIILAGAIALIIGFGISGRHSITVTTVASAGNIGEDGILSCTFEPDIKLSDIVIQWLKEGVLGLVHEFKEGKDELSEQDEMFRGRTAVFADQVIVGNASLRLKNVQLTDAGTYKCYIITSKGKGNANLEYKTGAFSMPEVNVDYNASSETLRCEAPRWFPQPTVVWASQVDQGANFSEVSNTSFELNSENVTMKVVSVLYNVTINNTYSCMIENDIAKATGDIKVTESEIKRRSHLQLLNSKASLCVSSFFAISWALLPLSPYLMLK

Binder | binding in a display sort (VTCN1, Q7Z7D3) | binding in a display sort (CD276, Q5ZPR3)
B1 | not found | –
B2 | – | not found
B3 | not found | –
B4 | – | not found
B5 | not found | –
B6 | – | not found
B7 | not found | –
B8 | – | not found
B9 | not found | –
B10 | – | not found
B11 | – | not found
B12 | – | not found
B13 | – | not found
B14 | – | not found
B15 | – | not found
B16 | not found | –
B17 | not found | –
B18 | not found | –
B19 | – | not found

Binder | binding in a display sort (VTCN1, Q7Z7D3) | binding in a display sort (CD276, Q5ZPR3)
B20 | not found | –
B21 | not found | –
B22 | not found | –
B23 | – | not found
B24 | – | not found
B25 | not found | –
B26 | not found | –
B27 | not found | –
B28 | – | not found
B29 | – | not found
B30 | – | not found
B31 | – | not found
B32 | not found | –
B33 | – | not found
B34 | – | not found
B35 | not found | –
B36 | not found | –
B37 | – | not found
B38 | – | not found
